High-throughput results from PubChem BioAssay.
Shown are actives, neighbours in structure and some others; about 2.8% of the full set was active somewhere.
SENP8 block-1 = SENP8 (human) protease inhibition; Q96LD8; recombinant SENP8, Nedd8 substrate fluorescence; inhibition, % at 20 µM; hit rate 0.64% among 360,000; in the data active = inhibition mostly above about 40%, no sharp cut-off; inactive = mostly below about 27%
Platelet DG rel = modulates dense granule release in human platelets. human platelet-rich plasma, SFLLRN dense granule ATP release, luminescence. inhibition, %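 (compounds screened at 7.5 µM in platelet-rich plasma)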. hit rate 0.22% among 300,000. AID 1663;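 active = mean replicate score, as percent of positive control, at or above 50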
SENP7 block = inhibitors of human SENP7 protease; Q9BQF6; recombinant SENP7, Z-RLRGG-aminoluciferin luminescence, 40 min; inhibition, % at 5 µM; hit rate 1.5% among 330,000;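 active = inhibition above about 50% at the single test dose, limit read from the data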;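 note: plate controls were DMSO with enzyme for no effect and no enzyme buffer wells for full effect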
SENP6 block = SENP6 protease inhibition. Q9GZR1. Recombinant SENP6 catalytic domain, aminoluciferin luminescence. inhibition, % at 10 µM. hit rate 1.8% among 330,000. AID 2599;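 active = inhibition above about 50% at the single tested dose, limit read from the data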;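 note: plate controls were DMSO wells with enzyme for no effect and DMSO wells lacking enzyme for full effect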
Target sequence (Q9GZR1 628-1112 limits assumed): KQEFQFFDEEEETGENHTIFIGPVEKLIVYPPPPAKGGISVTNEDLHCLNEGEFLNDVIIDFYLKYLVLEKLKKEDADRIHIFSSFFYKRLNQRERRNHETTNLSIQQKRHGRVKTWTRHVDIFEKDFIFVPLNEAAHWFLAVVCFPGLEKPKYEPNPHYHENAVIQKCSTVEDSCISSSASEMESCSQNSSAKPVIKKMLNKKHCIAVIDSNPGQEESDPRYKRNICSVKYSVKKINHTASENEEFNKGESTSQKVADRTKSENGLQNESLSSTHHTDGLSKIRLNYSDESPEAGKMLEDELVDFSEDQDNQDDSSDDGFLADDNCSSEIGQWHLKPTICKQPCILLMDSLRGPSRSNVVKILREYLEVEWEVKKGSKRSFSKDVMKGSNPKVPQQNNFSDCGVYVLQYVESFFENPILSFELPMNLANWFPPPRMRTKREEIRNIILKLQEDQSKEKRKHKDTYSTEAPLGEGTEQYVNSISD
HSP90 inh = HSP90 refolding inhibition in rabbit reticulocyte lysate; luciferase refolding luminescence, 3 h; inhibition, % at 5.6 µM; hit rate 0.91% among 290,000; AID 1789;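 active = inhibition above the screen-wide mean plus 3 SD, computed separately per campaign, cut at about 16% in these data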;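 note: 0% = DMSO wells and 100% = 60 µM geldanamycin wells; inhibitors lower the luminescence because luciferase stays unfolded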
SENP8 block-2 = SENP8 protease inhibition; Q96LD8; purified SENP8, Z-RLRGG-aminoluciferin cleavage, luminescence; inhibition, % at 10 µM; hit rate 1.2% among 330,000; AID 2540; in the data active = inhibition above about 50%
SENP8 conf = human SENP8 inhibition, confirmed. shares compounds with SENP7 block. hit rate 40% among 6,200. Recombinant SENP8, Z-RLRGG-aminoluciferin luminescence, 60 min. inhibition, % at 12.5 µM. AID 488912;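 active = mean inhibition across replicates above about 50%, limit read from the data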
SENP6 confirm = confirmation of human SENP6 protease inhibitors. recombinant SENP6, Z-RLRGG-aminoluciferin luminescence. inhibition, % at 12.5 µM. hit rate 58% among 6,200. shares compounds with SENP7 block
SENP7 confirm = human SENP7 inhibition, confirmed | AID 488917 | shares compounds with SENP7 block | hit rate 69% among 6,200 | recombinant SENP7, Z-RLRGG-aminoluciferin luminescence, 40 min | inhibition, % at 12.5 µM
Casp3 select = selectivity test for SENP inhibitors: human caspase-3 inhibition | shares compounds with SENP7 block | AID 488918 | inhibition, % at 12.5 µM | purified caspase-3, Z-DEVD-aminoluciferin luminescence, 60 min | hit rate 60% among 6,200;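 active = mean inhibition above about 50%, limit read from the data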;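 note: plate controls were enzyme with DMSO for no effect and wells without caspase-3 for full effect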
Luc interf = interferes with luciferase luminescence in SENP counter-screen | shares compounds with SENP7 block | Pre-incubated SENP8/Z-RLRGG-aminoluciferin, luciferase luminescence interference | inhibition, % at 12.5 µM | hit rate 39% among 6,200 | AID 488919;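 active = mean inhibition above about 50% when retested at one dose, limit read from the data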;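 note: plate controls were DMSO wells with completed reaction for no effect and substrate without enzyme for full effect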
The depositor's hits bear a star.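 Rule for the calls, unless noted: active = mean inhibition above about 50% in the one-dose retest (limit read from the data); inactive = the rest.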

`CCCC(=O)Nc1ccc(C2C(=O)c3ccccc3C2=O)cc1` gave SENP8 block-1 4, Platelet DG rel 28, SENP7 block -4, SENP6 block 75*, HSP90 inh 7, SENP8 block-2 56*, SENP8 conf 38, SENP6 confirm 80*, SENP7 confirm 94*, Casp3 select 93* and Luc interf 80*.
For Cc1ccc(-c2cc(-c3ccccc3)no2)cc1 the results were SENP8 block-1 12, Platelet DG rel 20, SENP7 block 98*, SENP6 block 97*, SENP8 block-2 92*, SENP8 conf -23, SENP6 confirm 29, SENP7 confirm 71*, Casp3 select 26 and Luc interf 24.
CCCc1nn(C)c(C(=O)Nc2ccc3ccccc3c2)c1Cl was read as SENP8 block-1 15, Platelet DG rel -5, SENP7 block 37, SENP6 block 52*, HSP90 inh 1, SENP8 block-2 29, SENP8 conf -3, SENP6 confirm 1, SENP7 confirm 13, Casp3 select 11 and Luc interf -1.
Screening COc1ccc(-c2csc(Nc3ncccc3C)n2)cc1OC returned SENP8 block-1 -38, Platelet DG rel 3, SENP7 block 14, SENP6 block 49, HSP90 inh 2 and SENP8 block-2 14.
`CCOc1ccc(CC(=O)NNC(=S)NC)cc1Br` gave SENP8 block-1 13, Platelet DG rel 5, SENP7 block -15, SENP6 block -2, HSP90 inh 0 and SENP8 block-2 1.
CCc1ccc(/C=C2/SC(=S)N(CCC(=O)Nc3cccc(C(=O)O)c3)C2=O)cc1 was read as SENP8 block-1 21*, Platelet DG rel -5, SENP7 block 52*, SENP6 block 38, HSP90 inh -2, SENP8 block-2 79*, SENP8 conf 28, SENP6 confirm 24, SENP7 confirm 22, Casp3 select 32 and Luc interf 17.
`Cc1csc(C(=O)NN)c1N(C)C` gave SENP8 block-1 17, Platelet DG rel -10, SENP7 block -17, SENP6 block -13, HSP90 inh 1 and SENP8 block-2 -2.
For COc1ccc(N/N=C(/N=Nc2nc(C)cc(=O)[nH]2)c2ccccc2)cc1 the results were SENP8 block-1 19, Platelet DG rel 23, SENP7 block 35, SENP6 block 68*, HSP90 inh -2, SENP8 block-2 36, SENP8 conf 13, SENP6 confirm 11, SENP7 confirm 25, Casp3 select 48 and Luc interf 29.
Screening Cn1c(=O)c2nc(NCc3ccccc3)sc2n(C)c1=O returned SENP8 block-1 9.
For CCc1ccc(-c2csc(NC(=O)Oc3ccccc3)n2)cc1 the results were SENP8 block-1 -1, Platelet DG rel 8, SENP7 block -4, SENP6 block 19, HSP90 inh -7 and SENP8 block-2 -3.
Screening COc1ccc(/C=C/c2cc(C(=O)O)c3ccccc3n2)cc1 returned SENP8 block-1 -438, Platelet DG rel 22, SENP7 block 55*, SENP6 block -3, HSP90 inh 2, SENP8 block-2 69*, SENP8 conf -24, SENP6 confirm -3, SENP7 confirm 2, Casp3 select -3 and Luc interf 7.
